Broadly, the AC50 is the concentration giving half of the maximal activity seen.

Common to all, as to conditions: mRNA level, 48 h; actives raise or lower the signal
Read-out in test [1]: Cytochrome P450 2C19 (Homo sapiens) (UniProt P33261)
The test can be described thus: LTEA_HepaRG_CYP2C19: Life Technologies and Expression Analysis (LTEA) Assay for CYP2C19 using HepaRG (AID 2283482). The method in brief: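 Transcript levels of CYP2C19 were quantified by qRT-PCR after HepaRG cells were treated for 48 hours with test chemicals up to 100 uM (eight half-log concentrations, 0.5% DMSO vehicle). Gain or loss of signal was fitted relative to DMSO.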

Read-out in test [2]: CYP2C8 (gene 1558)
The test is described as follows: LTEA_HepaRG_CYP2C8: Life Technologies and Expression Analysis (LTEA) Assay for CYP2C8 using HepaRG (AID 2283483). The method in brief:
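HepaRG (human liver line), 48 h chemical exposure, 8-pt half-log series from 100 uM, 0.5% DMSO vehicle. Readout: CYP2C8 transcript by qRT-PCR, housekeeping-normalized. Bidirectional fit vs DMSO baseline.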

Read-out in test [3]: CYP2E1 (gene 1571)
The test can be described thus: LTEA_HepaRG_CYP2E1: Life Technologies and Expression Analysis (LTEA) Assay for CYP2E1 using HepaRG (AID 2283485). The method in brief: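 Readout is qRT-PCR of CYP2E1 mRNA, normalized to three housekeeping genes and fitted bidirectionally against 0.5% DMSO. HepaRG cells were dosed 48 h at eight concentrations, highest 100 uM with half-log dilutions.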

Read-out in test [4]: CYP4A11 (gene 1579)
The test can be described thus: LTEA_HepaRG_CYP4A11: Life Technologies and Expression Analysis (LTEA) Assay for CYP4A11 using HepaRG (AID 2283486). The method in brief: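 HepaRG, 48 h chem exposure, 8 conc (100 uM top, half-log), 0.5% DMSO vehicle; qRT-PCR readout, housekeeping-gene normalized; bidirectional curve fit vs DMSO baseline.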

Read-out in test [5]: Cytochrome P450 3A4 (Homo sapiens) (UniProt P08684)
The test can be described thus: LTEA_HepaRG_CYP3A4: Life Technologies and Expression Analysis (LTEA) Assay for CYP3A4 using HepaRG (AID 2283487). In a few lines: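 Differentiated HepaRG cells, plated 48 h, then dosed 48 h in serum-free induction medium with 0.5% DMSO, 8 half-log concentrations up to 100 uM, duplicate. CYP3A4 mRNA by qRT-PCR, normalized to ACTB/GAPDH/POLR2A; bidirectional fit versus DMSO.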

Read-out in test [6]: DNA damage-inducible transcript 3 (DDIT3), DDIT3 (gene 1649)
The test is described as follows: LTEA_HepaRG_DDIT3: Life Technologies and Expression Analysis (LTEA) Assay for DNA damage-inducible transcript 3 (DDIT3) using HepaRG (AID 2283488). The method in brief: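 Cells are human HepaRG liver cells treated for 48 h with eight half-log concentrations up to 100 uM in 0.5% DMSO. Transcript levels come from qRT-PCR normalized to three housekeeping genes, with activity fitted in both directions relative to vehicle.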

Read-out in test [7]: Pro-epidermal growth factor (Homo sapiens) (UniProt P01133)
The test is described as follows: LTEA_HepaRG_EGF: Life Technologies and Expression Analysis (LTEA) Assay for Epidermal growth factor (EGF) using HepaRG (AID 2283489). The method in brief: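 HepaRG, 48 h dosing, 100 uM top, half-log x8, 0.5% DMSO. Readout: TaqMan qRT-PCR (Fluidigm array), housekeeping-normalized. Gain or loss of signal fit vs DMSO.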

Read-out in test [8]: Early growth response protein 1 (EGR1) transcription factor, EGR1 (gene 1958)
The test can be described thus: LTEA_HepaRG_EGR1: Life Technologies and Expression Analysis (LTEA) Assay for Early growth response protein 1 (EGR1) transcription factor using HepaRG (AID 2283490). In a few lines:
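HepaRG, 48 h exposure, 8-pt half-log series from 100 uM, 0.5% DMSO vehicle; EGR1 transcript by TaqMan qRT-PCR (Fluidigm array), housekeeping-normalized; bidirectional fit relative to DMSO baseline.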

Read-out in test [9]: Ezrin (EZR), EZR (gene 7430)
The test can be described thus: LTEA_HepaRG_EZR: Life Technologies and Expression Analysis (LTEA) Assay for Ezrin (EZR) using HepaRG (AID 2283491). The method in brief: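 EZR transcript levels came from Fluidigm qRT-PCR and were normalized to three housekeeping genes after 48 h chemical exposure of HepaRG cells. Dosing used an 8-point half-log series with a 100 uM top concentration in 0.5% DMSO, tested in duplicate; both directions were fitted versus vehicle.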

Read-out in test [10]: Cytochrome P450 3A7 (Homo sapiens) (UniProt P24462)
The test can be described thus: LTEA_HepaRG_CYP3A7: Life Technologies and Expression Analysis (LTEA) Assay for CYP3A7 using HepaRG (AID 2283492). The method in brief:
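Human HepaRG liver cells, 48 h post-plating, switched to serum-free induction medium and exposed in duplicate for 48 h. Dosing: 100 uM top, half-log dilutions, 8 points, 0.5% DMSO vehicle. Read-out: CYP3A7 mRNA, gain or loss fitted against DMSO baseline.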

Read-out in test [11]: CYP3A5 (gene 1577)
The test can be described thus: LTEA_HepaRG_CYP3A5: Life Technologies and Expression Analysis (LTEA) Assay for CYP3A5 using HepaRG (AID 2283493). The method in brief:
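Human HepaRG hepatic cells receive 48 h chemical treatment at eight concentrations (half-log steps from 100 uM) in 0.5% DMSO. Expression of CYP3A5 is quantified by Fluidigm qRT-PCR and normalized to three reference genes.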

Read-out in test [12]: Fatty Acid-Binding Protein 1 (FABP1), FABP1 (gene 2168)
The test is described as follows: LTEA_HepaRG_FABP1: Life Technologies and Expression Analysis (LTEA) Assay for Fatty Acid-Binding Protein 1 (FABP1) using HepaRG (AID 2283494). The method in brief: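 qRT-PCR readout of FABP1 transcript (normalized to three housekeeping genes) after 48 h chemical exposure of HepaRG cells; eight concentrations, half-log steps, max 100 uM, 0.5% DMSO vehicle; gain or loss fitted relative to DMSO baseline.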

Read-out in test [13]: Cytochrome P450 4A22 (Homo sapiens) (UniProt Q5TCH4)
The test is described as follows: LTEA_HepaRG_CYP4A22: Life Technologies and Expression Analysis (LTEA) Assay for Cytochrome P450 4A22 (CYP4A22) using HepaRG (AID 2283495). The method in brief:
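Readout is CYP4A22 transcript induction or loss, quantified by qRT-PCR and normalized to ACTB, GAPDH and POLR2A. Human HepaRG cells receive test chemicals for 48 h at eight half-log concentrations from 100 uM in 0.5% DMSO.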

Read-out in test [14]: Cytochrome P450 7A1 (Homo sapiens) (UniProt P22680)
The test is described as follows: LTEA_HepaRG_CYP7A1: Life Technologies and Expression Analysis (LTEA) Assay for Cytochrome P450 7A1 (CYP7A1) using HepaRG (AID 2283496). In a few lines: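 HepaRG, 48 h exposure, 8-pt half-log series from 100 uM, 0.5% DMSO vehicle, duplicates. Readout: TaqMan qRT-PCR mRNA vs three housekeeping genes; bidirectional curve fit against DMSO baseline.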

Read-out in test [15]: Glutamate-cysteine ligase catalytic (GCLC), GCLC (gene 2729)
The test is described as follows: LTEA_HepaRG_GCLC: Life Technologies and Expression Analysis (LTEA) Assay for Glutamate-cysteine ligase catalytic (GCLC) using HepaRG (AID 2283498). The method in brief:
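HepaRG, 48 h exposure, 8-pt half-log series from 100 uM, 0.5% DMSO vehicle; TaqMan qRT-PCR for GCLC mRNA, housekeeping-normalized; bidirectional curve fit vs DMSO baseline.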

Read-out in test [16]: growth arrest and DNA damage 45 (GADD45G), GADD45G (gene 10912)
The test is described as follows: LTEA_HepaRG_GADD45G: Life Technologies and Expression Analysis (LTEA) Assay for growth arrest and DNA damage 45 (GADD45G) using HepaRG (AID 2283499). The method in brief: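 Gain or loss of GADD45G mRNA, quantified by TaqMan qRT-PCR against three housekeeping genes, is fitted in both directions relative to 0.5% DMSO. Human HepaRG cultures receive test chemical for 48 h at up to 100 uM.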

Read-out in test [17]: Glutamate-cysteine ligase regulatory (GCLM), GCLM (gene 2730)
The test can be described thus: LTEA_HepaRG_GCLM: Life Technologies and Expression Analysis (LTEA) Assay for Glutamate-cysteine ligase regulatory (GCLM) using HepaRG (AID 2283500). The method in brief: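 Endpoint is GCLM transcript level by qRT-PCR, normalized to three housekeeping genes, after 48 h chemical exposure of human HepaRG cells (0.5% DMSO vehicle, top 100 uM, half-log dilutions). Fitting was bidirectional relative to DMSO.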

Read-out in test [18]: Glutathione S-transferase M3 (GSTM3), GSTM3 (gene 2947)
The test is described as follows: LTEA_HepaRG_GSTM3: Life Technologies and Expression Analysis (LTEA) Assay for Glutathione S-transferase M3 (GSTM3) using HepaRG (AID 2283501). In a few lines: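 HepaRG, plated 48 h, then serum-free induction medium; test chemical 48 h, duplicate; 100 uM top, half-log x8, 0.5% DMSO. Read-out: GSTM3 mRNA (TaqMan qRT-PCR, Fluidigm array). Bidirectional fit vs DMSO.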

Read-out in test [19]: CYP2C9 (gene 1559)
The test can be described thus: LTEA_HepaRG_CYP2C9: Life Technologies and Expression Analysis (LTEA) Assay for CYP2C9 using HepaRG (AID 2283484). The method in brief:
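HepaRG, 48 h dosing, 8-pt half-log series, top 100 uM, 0.5% DMSO vehicle. Read-out: CYP2C9 transcript by TaqMan qRT-PCR, housekeeping-normalized (ACTB/GAPDH/POLR2A). Gain or loss fitted vs DMSO baseline.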

Read-out in test [20]: Glutathione S-Transferase (GSTA2), GSTA2 (gene 2939)
The test is described as follows: LTEA_HepaRG_GSTA2: Life Technologies and Expression Analysis (LTEA) Assay for Glutathione S-Transferase (GSTA2) using HepaRG (AID 2283497). In a few lines:
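qRT-PCR readout of GSTA2 transcript, normalized to three housekeeping genes, fitted bidirectionally against 0.5% DMSO baseline. Differentiated HepaRG cells received compound for 48 h at 8 concentrations (top 100 uM, half-log steps).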

Each structure is given as a SMILES string. Active and inactive are the calls of the source. Rule for the calls: active = hit-call score of the fitted dose curve at least 0.9, where 1 is the maximum; inactive = score below 0.9.

Sequence of Cytochrome P450 3A7 (Homo sapiens) (P24462 whole entry, looked up): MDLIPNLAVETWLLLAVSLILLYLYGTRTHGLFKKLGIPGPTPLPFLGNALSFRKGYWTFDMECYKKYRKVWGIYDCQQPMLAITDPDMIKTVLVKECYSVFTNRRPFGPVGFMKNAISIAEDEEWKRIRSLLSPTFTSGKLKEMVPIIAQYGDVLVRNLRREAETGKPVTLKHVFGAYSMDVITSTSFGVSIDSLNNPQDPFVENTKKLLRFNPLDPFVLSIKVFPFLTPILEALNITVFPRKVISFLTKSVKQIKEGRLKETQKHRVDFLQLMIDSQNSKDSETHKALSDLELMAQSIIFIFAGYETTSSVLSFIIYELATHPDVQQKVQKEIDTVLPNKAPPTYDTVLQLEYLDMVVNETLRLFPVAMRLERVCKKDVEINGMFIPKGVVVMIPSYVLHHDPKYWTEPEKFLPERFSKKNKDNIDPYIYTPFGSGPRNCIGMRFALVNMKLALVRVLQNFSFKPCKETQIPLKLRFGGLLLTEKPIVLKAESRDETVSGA
Sequence of Cytochrome P450 2C19 (Homo sapiens) (P33261 whole entry, looked up): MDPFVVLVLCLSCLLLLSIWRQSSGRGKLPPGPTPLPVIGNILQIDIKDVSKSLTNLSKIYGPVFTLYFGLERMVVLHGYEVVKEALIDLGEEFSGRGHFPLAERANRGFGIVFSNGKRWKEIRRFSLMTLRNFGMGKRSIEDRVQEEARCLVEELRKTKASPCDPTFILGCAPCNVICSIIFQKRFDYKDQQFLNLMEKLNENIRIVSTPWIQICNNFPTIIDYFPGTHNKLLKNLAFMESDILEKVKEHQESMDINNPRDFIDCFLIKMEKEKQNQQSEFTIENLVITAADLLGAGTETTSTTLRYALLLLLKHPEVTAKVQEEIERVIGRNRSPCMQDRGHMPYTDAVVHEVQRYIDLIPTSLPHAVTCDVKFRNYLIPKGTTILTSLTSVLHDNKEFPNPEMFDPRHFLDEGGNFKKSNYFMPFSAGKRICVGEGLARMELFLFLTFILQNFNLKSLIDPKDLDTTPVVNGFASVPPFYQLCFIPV
Sequence of Cytochrome P450 3A4 (Homo sapiens) (P08684 whole entry, looked up): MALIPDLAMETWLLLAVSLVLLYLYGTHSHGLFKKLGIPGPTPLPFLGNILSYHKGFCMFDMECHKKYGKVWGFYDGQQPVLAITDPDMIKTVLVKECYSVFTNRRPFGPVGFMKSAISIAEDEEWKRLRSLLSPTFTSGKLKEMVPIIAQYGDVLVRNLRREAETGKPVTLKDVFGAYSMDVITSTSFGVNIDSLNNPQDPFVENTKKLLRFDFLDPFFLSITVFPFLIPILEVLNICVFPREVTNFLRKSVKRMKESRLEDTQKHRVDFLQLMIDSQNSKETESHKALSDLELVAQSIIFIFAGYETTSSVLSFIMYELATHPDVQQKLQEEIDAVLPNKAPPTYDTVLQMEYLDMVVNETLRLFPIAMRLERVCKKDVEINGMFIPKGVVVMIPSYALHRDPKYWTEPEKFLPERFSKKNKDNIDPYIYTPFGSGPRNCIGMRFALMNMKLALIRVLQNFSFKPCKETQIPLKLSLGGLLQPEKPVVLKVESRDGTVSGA

Regarding `CCCCSP(=O)(SCCCC)SCCCC`, the AC50 was 12.8 µM (active) in [1]; 63.4 µM (active) in test [3]; 76.2 µM (active) in [4]; 26.1 µM (active) in test [5]; 76 µM (active) in test [6]; 92.5 µM (active) in test [12]. The AC50 was 68.1 µM (active) in test [13] and 50 µM (active) in test [14]. Moreover, the result in test [2], in test [7], in [8], in test [9], in test [10] and in test [11] was inactive. For the same compound, the call in test [15], in test [16], in test [17] and in test [18] was inactive.
As to `CCOP(=S)(OCC)Oc1cc(C)nc(C(C)C)n1`, the AC50 in test [1] was 16.1 µM (active); in [3], 9.92 µM (active). The compound was called inactive in test [2], in [4], in test [6], in [7], in test [8] and in test [10]. The compound was classed as inactive in test [11], in test [12], in test [13], in [14], in test [15] and in test [16]. Further, the result in [17] and in test [18] was inactive.
As for `CNC(=O)ON=C(SC)C(=O)N(C)C`, the compound was classed as inactive in [1], in test [19], in test [3], in [4], in test [5] and in test [6]. In addition, the compound was called inactive in test [7], in [8], in [9], in [10], in [11] and in test [12]. Moreover, the call in test [13], in [14], in test [20], in test [15], in test [16] and in [17] was inactive. The result in [18] was inactive. In addition, the AC50 in test [2] is 99.4 nM (active).

The values above are taken from PubChem BioAssay (EPA / NIEHS).
